In PubChem BioAssay AID1159580 (chemical genetic matrix, 2015):
In all, about 5,500 compounds went through this assay and about 2,000 (36%) were called active. Not shown: some 18% with an inconclusive outcome. No stated cut-off is given here; in the data, active means normalized growth mostly below about 0.91 (no sharp cut-off); inconclusive means no clear call, values can overlap the other calls; inactive means mostly above about 0.92. The list shows a part of the results.

Assay: chemical genetic growth profiling, strain panel (AID 1159580);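 further: tested at 20 µM; growth read once vehicle control cultures reached saturation at 30 °C; 1 = growth at the plate median or of vehicle wells; lower values mean less growth of the strain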
Details: S. cerevisiae deletion strains, growth OD

Measured: normalized growth

CCNC(=O)[C@H]1O[C@@H](n2cnc3c(N)nc(NCCc4ccc(CCC(=O)O)cc4)nc32)C(O)[C@H]1O (some centres undefined)
inactive: locus YAL040C, strain CLN3, hits give low values 0.963 | locus YCL061C, strain MRC1 (second series), hits give low values 0.991 | locus YDR363W, strain ESC2, hits give low values 0.972 | locus YER002W, strain NOP16, hits give low values 0.995 | locus YGR078C, strain PAC10, hits give low values 0.992 | locus YJR075W, strain HOC1, hits give low values 0.999 | locus YMR307W, strain GAS1, hits give low values 1 | locus YNL153C, strain GIM3, hits give low values 1 | locus YNL175C, strain NOP13, hits give low values 0.98 | locus YNL197C, strain WHI3, hits give low values 0.981 | locus YNL224C, strain SQS1, hits give low values 1.03 | locus YOR083W, strain WHI5 (second series), hits give low values 0.978 | locus YPL055C, strain LGE1, hits give low values 0.953 | locus YPL241C, strain CIN2, hits give low values 0.976
